# About 410 targets per protein were measured; listed, in parts, are those with the strongest signals and a random draw of the rest.
# B1: C-Reactive Protein (Homo sapiens), P02741 (protein)
# chain: MEKLLCFLVLTSLSHAFGQTDMSRKAFVFPKESDTSYVSLKAPLTKPLKAFTVCLHFYTELSSTRGYSIFSYATKRQDNEILIFWSKDIGYSFTVGGSEILFEVPEVTVAPVHICTSWESASGIVEFWVDGKPRVRKSLKKGYTVGAEASIILGQEQDSFGGNFEGSQSLVGDIGNVNMWDFVLSPDEINTIYLGGPFSPNVLNWRALKYEVQGEVFTKPQLWP
# B2: Surfactant Protein D (Human); Neck + Carbohydrate Recognition Domain (NCRD) (Homo sapiens) (protein)
# chain: MLLFLLSALVLLTQPLGYLEAEMKTYSHRTMPSACTLVMCSSVESGLPGRDRDGREGPRGEKGDPGLPGAAGQAGMPGQAGPVGPKGDNGSVGEPGPKGDTGPSGPPGPPGVPGPAGREGALGKQGNIGPQGKPGPKGEAGPKGEVGAPGMQGSAGARGLAGPKGERGVPGERGVPGNTGAAGSAGAMGPQGSPGARGPPGLKGDKGIPGDKGAKGESGLPDVASLRQQVEALQGQVQHLQAAFSQYKKVELFPNGQSVGEKIFKTAQFVKPFTEAQLLCTQAGGQLASPRSAAENAALQQLVVAKNEAAFLSMTDSKTEGKFTYPTGESLVYSNWAPGEPNDDGGSEDCVEIFTNGKWNDRACGEKRLVVCEA
# Assays:
# Assay in all cases: glycan array binding signal (z-score within array); higher = stronger binding
# [1] = molecular target: Fuc(a1-3)[Gal3S(b1-4)]Glc; conditions: glycan notation: IUPAC condensed, linker removed
# Outline: (§1)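 Glycan array data came from 3228 arrays in the Consortium for Functional Glycomics database, and only arrays with an available protein sequence were kept. Glycan names were put into IUPAC-condensed notation, and columns mapping to the same glycan were averaged. The binding signal is a within-array Z-score, averaged across arrays of one protein sequence run at different concentrations or buffers and across linkers. A negative Z-score can be read as non-binding.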
# [2] = molecular target: Fuc(a1-3)[GalNAc(b1-4)]Gal(b1-4)GlcNAc; conditions: glycan notation: IUPAC condensed, linker removed
# Outline: as §1
# [3] = molecular target: Gal(a1-2)Gal; conditions: glycan notation: IUPAC condensed, linker removed
# Outline: as §1
# [4] = molecular target: Gal(a1-4)Gal(b1-4)Gal; conditions: glycan notation: IUPAC condensed, linker removed
# Outline: as §1
# [5] = molecular target: Gal(b1-3)Gal; conditions: glycan notation: IUPAC condensed, linker removed
# Outline: as §1
# [6] = molecular target: Gal(b1-3)GalNAc(b1-3)Gal(a1-4)Gal(b1-4)Glc; conditions: glycan notation: IUPAC condensed, linker removed
# Outline: as §1
# [7] = molecular target: Gal(b1-3)GlcNAc(b1-3)Gal(b1-3)GlcNAc; conditions: glycan notation: IUPAC condensed, linker removed
# Outline: as §1
# [8] = molecular target: Gal(b1-3)[Fuc(a1-4)]GlcNAc(b1-3)Gal(b1-4)GlcNAc; conditions: glycan notation: IUPAC condensed, linker removed
# Outline: as §1
# [9] = molecular target: Gal(b1-3)[Fuc(a1-4)]GlcNAc(b1-3)Gal(b1-4)[Fuc(a1-3)]GlcNAc; conditions: glycan notation: IUPAC condensed, linker removed
# Outline: as §1
# [10] = molecular target: Gal(b1-4)GalNAc(a1-3)[Fuc(a1-2)]Gal(b1-4)GlcNAc; conditions: glycan notation: IUPAC condensed, linker removed
# Outline: as §1
# [11] = molecular target: Gal(b1-4)GalNAc(b1-3)[Fuc(a1-2)]Gal(b1-4)GlcNAc; conditions: glycan notation: IUPAC condensed, linker removed
# Outline: as §1
# [12] = molecular target: Gal(b1-4)Glc6S; conditions: glycan notation: IUPAC condensed, linker removed
# Outline: as §1
# [13] = molecular target: Gal(b1-4)GlcNAc(b1-3)Gal(b1-4)[Fuc(a1-3)]GlcNAc(b1-3)Gal(b1-4)[Fuc(a1-3)]GlcNAc; conditions: glycan notation: IUPAC condensed, linker removed
# Outline: as §1
# [14] = molecular target: Gal3S(b1-3)GalNAc; conditions: glycan notation: IUPAC condensed, linker removed
# Outline: as §1
# [15] = molecular target: Gal3S(b1-4)GlcNAc6S; conditions: glycan notation: IUPAC condensed, linker removed
# Outline: as §1
# [16] = molecular target: Gal4S6S(b1-4)GlcNAc; conditions: glycan notation: IUPAC condensed, linker removed
# Outline: as §1
# [17] = molecular target: GlcA(b1-6)Gal; conditions: glycan notation: IUPAC condensed, linker removed
# Outline: as §1
# [18] = molecular target: GlcNAc(b1-3)Gal(b1-3)GalNAc; conditions: glycan notation: IUPAC condensed, linker removed
# Outline: as §1
# [19] = molecular target: GlcNAc(b1-4)GlcNAc(b1-4)GlcNAc; conditions: glycan notation: IUPAC condensed, linker removed
# Outline: as §1
# [20] = molecular target: Kdn(a2-3)Gal(b1-3)GlcNAc; conditions: glycan notation: IUPAC condensed, linker removed
# Outline: as §1
# [21] = molecular target: Man(a1-2)Man(a1-2)Man(a1-3)[Man(a1-2)Man(a1-3)[Man(a1-2)Man(a1-6)]Man(a1-6)]Man(b1-4)GlcNAc(b1-4)GlcNAc; conditions: glycan notation: IUPAC condensed, linker removed
# Outline: as §1
# [22] = molecular target: Neu5Ac(a2-3)Gal(b1-4)GlcNAc(b1-3)Gal(b1-4)GlcNAc; conditions: glycan notation: IUPAC condensed, linker removed
# Outline: as §1
# [23] = molecular target: Neu5Ac(a2-3)Gal(b1-4)GlcNAc(b1-6)[Gal(b1-3)]GalNAc; conditions: glycan notation: IUPAC condensed, linker removed
# Outline: as §1
# [24] = molecular target: Neu5Ac(a2-3)Gal6S(b1-4)[Fuc(a1-3)]GlcNAc; conditions: glycan notation: IUPAC condensed, linker removed
# Outline: as §1
# [25] = molecular target: Neu5Ac(a2-8)Neu5Ac(a2-8)Neu5Ac(a2-8)Neu5Ac(a2-3)[GalNAc(b1-4)]Gal(b1-4)Glc; conditions: glycan notation: IUPAC condensed, linker removed
# Outline: as §1
# [26] = molecular target: Gal(a1-3)Gal(b1-4)Glc; conditions: glycan notation: IUPAC condensed, linker removed; mutation: F355A
# Outline: as §1
# [27] = molecular target: Gal(a1-3)GalNAc; conditions: glycan notation: IUPAC condensed, linker removed; mutation: F355A
# Outline: as §1
# [28] = molecular target: Gal(b1-4)GlcNAc(b1-2)Man(a1-3)[Gal(b1-4)GlcNAc(b1-2)Man(a1-6)]Man(b1-4)GlcNAc(b1-4)GlcNAc; conditions: glycan notation: IUPAC condensed, linker removed; mutation: F355A
# Outline: as §1
# [29] = molecular target: GalNAc(b1-3)Gal(a1-4)Gal(b1-4)GlcNAc; conditions: glycan notation: IUPAC condensed, linker removed; mutation: F355A
# Outline: as §1
# [30] = molecular target: GlcNAc(a1-6)Gal(b1-4)GlcNAc; conditions: glycan notation: IUPAC condensed, linker removed; mutation: F355A
# Outline: as §1
# [31] = molecular target: GlcNAc(b1-4)Gal(b1-4)GlcNAc; conditions: glycan notation: IUPAC condensed, linker removed; mutation: F355A
# Outline: as §1
# [32] = molecular target: GlcNAc(b1-4)GlcNAc(b1-4)GlcNAc(b1-4)GlcNAc(b1-4)GlcNAc; conditions: glycan notation: IUPAC condensed, linker removed; mutation: F355A
# Outline: as §1
# [33] = molecular target: Kdn(a2-3)Gal(b1-4)GlcNAc; conditions: glycan notation: IUPAC condensed, linker removed; mutation: F355A
# Outline: as §1
# [34] = molecular target: Man(a1-2)Man(a1-2)Man(a1-6)[Man(a1-3)]Man; conditions: glycan notation: IUPAC condensed, linker removed; mutation: F355A
# Outline: as §1
# [35] = molecular target: Man(a1-2)Man(a1-3)[Man(a1-2)Man(a1-6)]Man; conditions: glycan notation: IUPAC condensed, linker removed; mutation: F355A
# Outline: as §1
# [36] = molecular target: Man(a1-2)Man(a1-3)[Man(a1-2)Man(a1-6)]Man(a1-6)[Man(a1-2)Man(a1-2)Man(a1-3)]Man; conditions: glycan notation: IUPAC condensed, linker removed; mutation: F355A
# Outline: as §1
# [37] = molecular target: Man(a1-2)Man(a1-6)[Man(a1-3)]Man(a1-6)[Man(a1-2)Man(a1-2)Man(a1-3)]Man(b1-4)GlcNAc(b1-4)GlcNAc; conditions: glycan notation: IUPAC condensed, linker removed; mutation: F355A
# Outline: as §1
# [38] = molecular target: Man(a1-3)[Man(a1-6)]Man(a1-6)[Man(a1-2)Man(a1-3)]Man(b1-4)GlcNAc(b1-4)GlcNAc; conditions: glycan notation: IUPAC condensed, linker removed; mutation: F355A
# Outline: as §1
# [39] = molecular target: Man(a1-3)[Man(a1-6)]Man(a1-6)[Man(a1-3)]Man; conditions: glycan notation: IUPAC condensed, linker removed; mutation: F355A
# Outline: as §1
# [40] = molecular target: Man(a1-3)[Man(a1-6)]Man(a1-6)[Man(a1-3)]Man(b1-4)GlcNAc(b1-4)GlcNAc; conditions: glycan notation: IUPAC condensed, linker removed; mutation: F355A
# Outline: as §1
# [41] = molecular target: Neu5Ac(a2-6)Gal(b1-4)GlcNAc(b1-2)Man(a1-6)[Gal(b1-4)GlcNAc(b1-2)Man(a1-3)]Man(b1-4)GlcNAc(b1-4)GlcNAc; conditions: glycan notation: IUPAC condensed, linker removed; mutation: F355A
# Outline: as §1
# [42] = molecular target: Neu5Gc(a2-3)Gal(b1-4)[Fuc(a1-3)]GlcNAc; conditions: glycan notation: IUPAC condensed, linker removed; mutation: F355A
# Outline: as §1
binder,measurement,setting,value
B1,glycan array binding signal (z-score),[1],0.735
same,glycan array binding signal (z-score),[2],-0.478
same,glycan array binding signal (z-score),[3],-0.469
same,glycan array binding signal (z-score),[4],-0.603
same,glycan array binding signal (z-score),[5],-0.554
same,glycan array binding signal (z-score),[6],-0.576
same,glycan array binding signal (z-score),[7],1.62
same,glycan array binding signal (z-score),[8],-0.4
same,glycan array binding signal (z-score),[9],-0.468
same,glycan array binding signal (z-score),[10],-0.454
same,glycan array binding signal (z-score),[11],-0.521
same,glycan array binding signal (z-score),[12],0.381
same,glycan array binding signal (z-score),[13],0.095
same,glycan array binding signal (z-score),[14],0.199
same,glycan array binding signal (z-score),[15],1.48
same,glycan array binding signal (z-score),[16],2.24
same,glycan array binding signal (z-score),[17],-0.49
same,glycan array binding signal (z-score),[18],-0.505
same,glycan array binding signal (z-score),[19],1.94
same,glycan array binding signal (z-score),[20],-0.402
same,glycan array binding signal (z-score),[21],-0.496
same,glycan array binding signal (z-score),[22],-0.055
same,glycan array binding signal (z-score),[23],1.51
same,glycan array binding signal (z-score),[24],0.578
same,glycan array binding signal (z-score),[25],0.158
B2,glycan array binding signal (z-score),[3]; mutation: F355A,-0.16
same,glycan array binding signal (z-score),[26],-0.099
same,glycan array binding signal (z-score),[27],-0.129
same,glycan array binding signal (z-score),[28],-0.104
same,glycan array binding signal (z-score),[29],-0.138
same,glycan array binding signal (z-score),[30],-0.164
same,glycan array binding signal (z-score),[31],-0.146
same,glycan array binding signal (z-score),[19]; mutation: F355A,-0.155
same,glycan array binding signal (z-score),[32],-0.122
same,glycan array binding signal (z-score),[33],-0.072
same,glycan array binding signal (z-score),[34],2.74
same,glycan array binding signal (z-score),[35],4.68
same,glycan array binding signal (z-score),[36],15
same,glycan array binding signal (z-score),[37],1.59
same,glycan array binding signal (z-score),[38],2.15
same,glycan array binding signal (z-score),[39],5.56
same,glycan array binding signal (z-score),[40],2.12
same,glycan array binding signal (z-score),[41],-0.15
same,glycan array binding signal (z-score),[42],-0.145
